According to PubChem BioAssay (NCATS):
Results filed as inconclusive are left out. A call without a number means that no potency is given here. Calls of active or inactive are those of the source. The call rests on the fitted dose curve; in most records, active means well fitted cell-killing curve with a large enough effect; inconclusive means small, poorly fitted or top-dose-only effect, or effect the other way; inactive means no such curve, though single readings can be large or run the other way.

Experiment: Quantitative highthroughput screen to assess conditional lethalithy of NOMO1 cells grown in Human Plasma-Like Medium with dialyzed fetal bovine serum (HPLM+ds) (AID 1963878); further: nearly all actives have a fitted effect of over 35% in size
Conditions: NOMO1 AML cells in HPLM+ds, CellTiter-Glo viability, 48 h; series mostly up to 45.8 µM
From the text: Assay Provider: Jason Cantor Ph.D.
Department of Biochemistry
University of Wisconsin-Madison, Madison, WI, USA
Chemical screening studies have identified drug sensitivities across hundreds of cancer cell lines but most putative therapeutics fail to translate. Discovery and development of drug candidates in models that more accurately reflect nutrient levels in human blood is a major challenge. Here we performed high-throughput screens in conventional versus Human Plasma-Like Medium (HPLM) to identify compounds that were "missed" when screening using the artificial culture condition. Sets of conditional anticancer compounds spanned phases of clinical development and included non-oncology drugs were assessed. […] We also traced conditional phenotypes for several chemotherapeutics to availability of HPLM-specific metabolites and confirmed others for compounds whose reported targets are encoded by nonessential genes. Our findings establish generalizable strategies for exploiting conditional lethality in HPLM to reveal therapeutic candidates and mechanisms of action in cancer cells.
Described herein are the results of each viability screens against three cell lines: NOMO1 (an acute myeloid leukemia cell line); P12-Ichikawa (a T-cell acute lymphoblastic leukemia); and SEM (a B-cell ALL). Each assay was screened using 3 different cell culture media: homemade human plasma-Like medium with 10% dialyzed fetal bovine serum (HPLM+ds); RPMI1640 with 10% untreated FBS and 5mM glucose (RPMI+s); and RPMI1640 with 10% dialyzed fetal bovine serum and 5 mM glucose (RPMI+ds).
PROTOCOL TABLE (as described by Inglese J, Shamu CE and Guy RK. 2007)
SEQUENCE No. (e.g., 1, 2, 3, etc.); […] (e.g., Cells, Incubation, Reagent, etc.); VALUE and DESCRIPTION.
1; Cells; 5 uL; white, solid bottom 1536-well Greiner assay plate.
2; Compounds; 23 nL; Kalypsis pin tool (Wako USA) equipped with a 1536-well pin head to transfer to the assay plates.
3; Incubation; 48 hours; 37C incubation.
4; Reagent; 3 uL; CellTiter Glo (Promega).
5; Incubation; 5 min, room temperature
6; Detection; Luminescence, Viewlux PerkinElmer.
NOTES (numbers refer to Sequence numbers above)
1. Briefly, 5 ul of cell reagent was dispensed using a Multidrop Combi Dispenser. The NOMO1 and SEM cells were plated at 500 cells/well and the P12-Ichikawa line at 1000 cells/well.
2. After seeding the cells, 23 nL of MIPE 4.1 library compounds (in DMSO) were added to each plate using a Kalypsys 1536 Pintool dispenser. Bortezomib at final concentration of […] and DMSO were added to each plate as positive and negative controls respectively. For each screen, MIPE 4.1 compounds were added over an eleven-point concentration range […] in 3-fold dilutions.
3. Each plate was covered with a stainless steel gasketed lid to prevent evaporation and incubated for 48 hour at 37C, 95% relative humidity, and 5% CO2.
4-5. Three microliter CellTilter-GloTM luminescent substrate mix (Promega) reagent was added to the assay plate and incubated at room temperature for 5 min.
6. The luminescence signal was measured using a ViewLux (PerkinElmer) multiplate reader with a 2 second exposure time per plate. Data for each compound were normalized as percent viability such that measurements for DMSO and the empty well controls in each plate were defined as 100% and 0%, respectively.
Potency means the concentration at half of the fitted maximal effect.

Structure (SMILES) | Potency
COC1=C2C[C@@H](C)C[C@H](OC)[C@@H](O)[C@@H](C)C=C(C)[C@H](OC(N)=O)[C@@H](OC)C=CC=C(C)C(=O)NC(=CC1=O)C2=O | 18700 nM (active)
CN(C)c1ccc2cc(C(=O)N[C@@H](CCCN=C(N)CCl)C(=O)NCc3ccccc3)ccc2c1 | 23500 nM (active)
Cc1nc2cnc3ccc(C#Cc4cccnc4)cc3c2n1-c1ccc(C(C)(C)C#N)cc1 | 209 nM (active)
CN(C)CCN1C(=O)c2cccc3cc(N)cc(c23)C1=O | 14800 nM (active)
Cc1noc(NS(=O)(=O)c2ccc(N)cc2)c1C | inactive
COC(=O)Nc1cc(Nc2cc(NC3CC3)c3ncc(C#N)n3n2)c(Cl)c(N2CCN(C)CC2)c1 | 16600 nM (active)
O=C(C=Cc1ccc(/C=C/C(=O)Nc2ccc(C3=NCCN3)cc2)cc1)Nc1ccc(C2=NCCN2)cc1 | inactive
CCOc1ccccc1OCCNC(C)Cc1ccc(OC)c(S(N)(=O)=O)c1 (stereo not given) | inactive
O=C(Nc1cccc(Cl)c1)Nc1ncc(CCNc2ncnc3ccsc23)s1 | 105 nM (active)
COc1ccc(CCC(=O)Nc2nc3ccc(Cl)cc3s2)cc1OC | inactive
O=C1NC(=O)C(=Cc2ccc(-c3ccc(F)cc3O)o2)S1 | inactive
COc1ccc(C2(C#N)CCC(C(=O)O)CC2)cc1OC1CCCC1 (stereo not given) | inactive
Cc1cc2c(F)c(Oc3ncnn4cc(OC[C@@H](C)O)c(C)c34)ccc2[nH]1 | inactive
COc1ccc2c(Oc3ccc(NC(=O)c4c(C)n(CC(C)(C)O)n(-c5ccccc5)c4=O)cc3F)ccnc2c1 | inactive
CC[C@@]1(O)C(=O)OCc2c1cc1n(c2=O)Cc2cc3c(CN(C)C)c(O)ccc3nc2-1 | 332 nM (active)
CC1(O)CC(c2nc(-c3ccc4ccc(-c5ccccc5)nc4c3)c3c(N)nccn23)C1 (stereo not given) | 2350 nM (active)
CC(C=CC=C(C)C=CC1=C(C)CCCC1(C)C)=CC=CC=C(C)C=CC=C(C)C=CC1=C(C)CCCC1(C)C | inactive
CC1(C)CC(=O)c2c(C(F)(F)F)nn(-c3ccc(C(N)=O)c(NC4CCC(O)CC4)c3)c2C1 (stereo not given) | 235 nM (active)
C=C1C[C@@]2(O)O[C@@]3(C[C@H]2C(C)C)[C@H](C)CC[C@H]13 | inactive
Cc1ccc(/C=N/NC(=O)c2ccccc2Oc2ccccc2)o1 | inactive

Structure (SMILES) | Potency
CCCCC(C=O)NC(=O)C(CC(C)C)NC(=O)OCc1ccccc1 (stereo not given) | inactive
Cc1ccccc1C(C(=O)NC1CCCCC1)N(C(=O)CNc1ccc(C#N)cc1)c1cccc(F)c1 (stereo not given) | inactive
Clc1cccc(-n2nnnc2NCc2ccccc2Oc2ccccn2)c1Cl | inactive
COc1cc2nc(-c3ccc(N4CCN(C)CC4)cc3)nc(NCCN3CCOCC3)c2cc1OC | 526 nM (active)
CCC1(C)CC(=O)NC1=O (stereo not given) | inactive
COc1ccc(CCN2CCN(CCCc3ccccc3)CC2)cc1OC | inactive
CCc1ccc(OCc2ccccc2C(=O)Nc2ccc3nc(C)cc(N)c3c2)cc1 | 3320 nM (active)
COc1ccc2c(OCc3nnc4ccc(-c5ccccc5)nn34)ccnc2c1 | inactive
CN(C)c1ccc(C(=C2C=CC(=[N+](C)C)C=C2)c2ccc(N(C)C)cc2)cc1 | 118 nM (active)
COc1cc2c(cc1OC)CN(CCc1ccc(NC(=O)c3cccc4c(=O)c5cccc(OC)c5[nH]c34)cc1)CC2 | 1320 nM (active)
OC[C@H]1O[C@@H](Oc2ccc(O)cc2)[C@H](O)[C@@H](O)[C@H]1O | inactive
O=C(NC[C@H](O)CN1CCc2ccccc2C1)c1cc(NC2COC2)ncn1 | inactive
Cc1ccc(NC(=O)C2(c3ccc4c(c3)OC(F)(F)O4)CC2)nc1-c1cccc(C(=O)O)c1 | 187 nM (active)
O=c1oc2c(O)c(O)cc3c(=O)oc4c(O)c(O)cc1c4c23 | inactive
CC(C)[C@H](N)C(=O)OCCOCn1cnc2c(=O)[nH]c(N)nc21 | inactive
C[C@H](NC(=O)Cc1cc(F)cc(F)c1)C(=O)N[C@@H]1C(=O)N(C)c2ccccc2-c2ccccc21 | 4690 nM (active)
Cc1nnc(C(=O)NC(C)(C)c2nc(C(=O)NCc3ccc(F)cc3)c(O)c(=O)n2C)o1 | inactive
CCOC(=O)C(C)(C)Oc1ccc(Cl)cc1 | inactive
O=C(O)C1=CO[C@@H](O[C@@H]2O[C@H](CO)[C@H](O)[C@H](O)[C@H]2O)[C@@H]2C(CO)=CC[C@H]12 | inactive
Nc1nc(Nc2ccc(S(N)(=O)=O)cc2)nn1C(=O)c1c(F)cccc1F | 18700 nM (active)
